Counter-ions that a name gives are not always drawn. Over roughly 1,000 compounds, “cFRET/donor change relative to DMSO, normalised to beta-lapachone positive control (supercomplex I-IV assembly)” has its median near 0.18; the lowest 2% begin near -1. For the sample, the lowest values were picked, then their nearest neighbours and some compounds at random.

In this test the test system is C2C12 (NDUFB8-AcGFP / COX8A-DsRed-Monomer FRET reporter). Put plainly: cFRET/donor change relative to DMSO, normalised to beta-lapachone positive control (supercomplex I-IV assembly) (fraction of beta-lapachone effect); higher = more respiratory supercomplex assembly. Particulars: 40 µM; 24 h. Here is the method: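 Cells were treated with 40 uM compound for 24 h and imaged on an IN Cell Analyzer 6000. Corrected FRET was divided by donor signal (cFRET/donor) and measured in two replicate experiments. The score is (mean cFRET/donor of compound - mean DMSO) / (mean beta-lapachone 40 uM - mean DMSO). Compounds flagged for prominent cell death, abnormal morphology or decreased cell number were excluded.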
The compound `COc1ccc(Br)cc1S(=O)(=O)NC(=O)/C=C/c1ccccc1Cc1ccc2ccccc2c1` displayed a cFRET/donor change of 0.583.

In turn, `CC(=O)NC[C@H]1CN(c2ccc(N3CCOCC3)c(F)c2)C(=O)O1` [Linezolid] had a cFRET/donor change of 0.372.

As to `CC1=C(C)C(=O)C(CCCCC#CCCCC#CCO)=C(C)C1=O`, the cFRET/donor change came to 0.121.

In the case of `CN(c1ccccc1CNc1nc(Nc2ccc3c(c2)CC(=O)N3)ncc1C(F)(F)F)S(C)(=O)=O`, the cFRET/donor change amounted to 0.036.

In turn, `O=C1N=C(O)NC1(c1ccccc1)c1ccccc1` [Phenytoin sodium] displayed a cFRET/donor change of 0.149.

In turn, `Nc1nc(=O)c(Br)c(-c2ccccc2)[nH]1` [Bropirimine] returned a cFRET/donor change of -0.0226.

Compound `Clc1ccc(N2CCN(Cc3cc4ccccn4n3)CC2)cc1` displayed a cFRET/donor change of 0.359.

As for `CC(=O)/C=C1/C(=O)N(C)c2ccccc21` [Supercinnamaldehyde], the cFRET/donor change stood at 0.0218.

`N#CC(=C(/N)Sc1ccccc1N)/C(C#N)=C(/N)Sc1ccccc1N` displayed a cFRET/donor change of 1.14.

Regarding `COc1ccc2c(c1)CC[C@@H]1[C@@H]2CC[C@]2(C)[C@@H](NCCCCCCN3C(=O)CCC3=O)CC[C@@H]12`, the cFRET/donor change came out at 0.325.

Regarding `COc1ccc2cccc(CCNC(C)=O)c2c1` [Agomelatine], the cFRET/donor change was 0.0655.

As for `CCCCCc1ccc(/C=C/C(=O)Nc2cc(Cl)ccc2C(=O)O)cc1`, the cFRET/donor change is 0.0865.

As to `CCOC(=O)c1ccc(C#Cc2ccc3c(c2)C(C)(C)CCS3)nc1` [Tazarotene], the cFRET/donor change amounted to 0.454.

Compound `CC1CCN=C(N)S1` (racemic) [(±)-AMT hydrochloride] returned a cFRET/donor change of 0.00413.

In turn, `Nc1ccc(-c2ccc3ccccc3n2)cc1` [BF-170 hydrochloride] yielded a cFRET/donor change of -0.429.

`COc1cc2nc(N(C)CCCNC(=O)C3CCCO3)nc(N)c2cc1OC` (stereo not drawn) [Alfuzosin hydrochloride] registered a cFRET/donor change of 0.0541.

As for `COCCOc1cc2nc[nH]c(=O)c2cc1OCCOC`, the cFRET/donor change came out at 0.343.

`O=C(Nc1cc(C(F)(F)F)cc(C(F)(F)F)c1)Nc1c(Br)cc(Br)cc1-c1nn[nH]n1`: the cFRET/donor change is 1.37.

`O=C(CCc1ccncc1)NNC(=O)N1Cc2ccccc2Oc2ccc(Cl)cc21` gave a cFRET/donor change of 0.597.

With `O=C1CCCC(=O)C1C(=O)c1ccc(C(F)(F)F)cc1[N+](=O)[O-]` [Nitisinone], the cFRET/donor change stood at 0.0147.

`Clc1ccc2c(c1)N=C(N1CCNCC1)c1ccccc1N2` [N-Desmethylclozapine]: the cFRET/donor change was 0.316.

In the case of `O=P(O)(O)C(O)(Cn1ccnc1)P(=O)(O)O` [Zoledronic acid monohydrate], the cFRET/donor change worked out at 0.239.

Regarding `CCOc1ncc(S(=O)(=O)N2CCN(CC)CC2)cc1-c1nc(=O)c2nn(CCOC)c(CC)c2[nH]1` [Gisadenafil besylate salt], the cFRET/donor change came to 0.0753.

`Cc1[nH]c(=O)c(C#N)cc1-c1ccc2nccn2c1` [Olprinone hydrochloride] yielded a cFRET/donor change of 0.211.

The compound `COCCOc1cc2ncnc(Cl)c2cc1OCCOC` had a cFRET/donor change of 0.0633.

The compound `Cc1cc(Cl)ccc1OCCCC(=O)NO` [Droxinostat] registered a cFRET/donor change of 0.131.

On to `COc1ccc2[nH]c([S@@+]([O-])Cc3ncc(C)c(OC)c3C)nc2c1` [Esomeprazole magnesium dihydrate], for which the cFRET/donor change worked out at 0.951.

On to `CN(C)C(=O)[C@H](O)[C@H](Cc1ccccc1)NC(=O)c1cc2cc(Cl)ccc2[nH]1`, for which the cFRET/donor change is 0.332.

Turning to `COc1cc(/C=C/C(=O)N2CCC=CC2=O)cc(OC)c1OC` [Piperlongumine], the cFRET/donor change was -0.315.

`Nc1nc2ccc(Cl)cc2c2nc(-c3ccco3)nn12` showed a cFRET/donor change of 0.163.

`Cn1c(=O)c2[nH]c(-c3ccccc3)nc2n(C)c1=O` [1,3-Dimethyl-8-phenylxanthine] had a cFRET/donor change of -1.5.

Turning to `CC[N+](CC)(CC)CCOc1ccc(/C=C/c2ccccc2)cc1`, the cFRET/donor change worked out at 0.391.

The compound `CCN(CC)CCCC(C)Nc1c2ccc(Cl)cc2nc2ccc(OC)cc12` (centres undefined) [Quinacrine dihydrochloride] yielded a cFRET/donor change of -4.52.

`O=c1n(CCCN2CCN(c3cccc(Cl)c3)CC2)nc2ccccn12` [Trazodone hydrochloride]: the cFRET/donor change turned out to be 0.586.

The compound `CCCc1nn(C)c2c(=O)[nH]c(-c3cc(S(=O)(=O)N4CCN(C)CC4)ccc3OCC)nc12` [Sildenafil citrate salt] returned a cFRET/donor change of 0.123.

In turn, `CO[C@H]1C[C@@H]2CC[C@@H](C)[C@@](O)(O2)C(=O)C(=O)N2CCCC[C@H]2C(=O)O[C@H]([C@H](C)C[C@@H]2CC[C@@H](OC(=O)C(C)(CO)CO)[C@H](OC)C2)CC(=O)[C@H](C)/C=C(\C)[C@@H](O)[C@@H](OC)C(=O)[C@H](C)C[C@H](C)/C=C/C=C/C=C/1C` [Temsirolimus] displayed a cFRET/donor change of -0.55.

The compound `N[C@@H](CCCC(=O)O)C(=O)O` [L-2-aminoadipic acid] displayed a cFRET/donor change of -0.139.

With `Cn1c(=O)c2nc[nH]c2n(C)c1=O` [Theophylline], the cFRET/donor change was determined as 0.334.

Turning to `CCCCS(=O)(=O)N[C@@H](Cc1ccc(OCCCCC2CCNCC2)cc1)C(=O)O` [Tirofiban hydrochloride monohydrate], the cFRET/donor change amounted to 0.174.

In the case of `O=C(Nc1ccc2[nH]ncc2c1)C1CCC1` [Rhodblock 6], the cFRET/donor change turned out to be 0.156.

The compound `CCCCCCCCCCCCCCCC(=O)OC[C@H](COP(=O)(O)OCCNC(=O)[C@H](C)NC(=O)CC[C@@H](NC(=O)[C@H](C)NC(=O)[C@@H](C)O[C@H]1[C@H](O)[C@@H](CO)OC(O)[C@@H]1NC(C)=O)C(N)=O)OC(=O)CCCCCCCCCCCCCCC` (some centres undefined) [Mifamurtide] returned a cFRET/donor change of -0.0931.

Regarding `CCCCC#Cc1nc(NC)c2ncn([C@@H]3O[C@H](CO)[C@@H](O)[C@H]3O)c2n1`, the cFRET/donor change is 0.242.

Turning to `Cc1c(-c2ccc(-c3ccccc3F)cc2)nc2ccc(F)cc2c1C(=O)O` [Brequinar sodium salt hydrate], the cFRET/donor change was determined as 0.431.

For the compound `COC(=O)C(C)(N)Cc1ccc(O)cc1` (racemic) [alpha-Methyl-DL-tyrosine methyl ester hydrochloride], the cFRET/donor change was 0.302.

For `CCOC(=O)[N-]c1c[n+](N2CCOCC2)no1` [Molsidomine], the cFRET/donor change was 0.0144.

On to `Cc1cc(NC2CCCCC2)nc(-n2nc(C)cc2C)n1`, for which the cFRET/donor change is 0.569.

In turn, `CC(N)=NCCCC[C@H](N)C(=O)O` [L-N6-(1-Iminoethyl)lysine hydrochloride] registered a cFRET/donor change of -0.0938.

Compound `Nc1ccc(-c2nc3ccc(-c4nc5ccc(N)cc5[nH]4)cc3[nH]2)cc1` gave a cFRET/donor change of -0.494.

`CCCCC1(C2CCCC2)Cc2cc(OCC(=O)O)c(Cl)c(Cl)c2C1=O` (stereo in doubt) [R(+)-Butylindazone] showed a cFRET/donor change of 0.322.
